According to ChEMBL document CHEMBL3988442, “University of Dundee, Small-Polar-MMV Screening Library” (2021):
About 13,000 (27%) of roughly 48,000 compounds showed an effect of 50% or more. The list shows a part of the results.

System: Wolbachia pipientis
Assay: Anti-Wolbachia Cell-Based Screen
Assay type: functional
Design: scale not given: in the data most compounds retested in dose-response had high values
Conditions: 5 µM

SMILES | Percent Effect [%]
CN1CCN(C(=O)[C@H]2CC[C@@H]3[C@@H](CCN3Cc3nccs3)O2)CC1 | 100.9
CCc1nc(CNC(=O)Nc2ccc(C(=O)NC)cc2C)cs1 | -1.988
Cn1cccc1C(=O)N1CCC(O)(CN2CCc3ccccc3C2)C1 (stereo not given) | 119.3
CCN(CC)c1ccc(NS(=O)(=O)c2cccnc2)cn1 | 2.803
CC(=O)Nc1ccc(S(=O)(=O)N2CCOC(Cn3ccnc3)C2)cc1 (stereo not given) | 127.1
Cc1noc(C)c1CCCNC(=O)Nc1ccc2c(c1)COC2 | 12.5
Cn1cc(CN2CCCC(c3nccnc3-c3cccc(F)c3)C2)cn1 (stereo not given) | 135.8
CCOCc1ccccc1NC(=O)NCC(C)(O)c1cccs1 (stereo not given) | -8.36
CC(C)c1nc(CC(=O)Nc2nc(CN3CCCCCC3)cs2)cs1 | 13.84
O=C(NCCSC1CCCC1)c1c(F)cccc1F | 10.15
c1ccc2[nH]c(C3CCN(Cc4nnc(C5CC5)o4)CC3)nc2c1 | -0.6702
O=C(CSc1ccccc1)N1CCC(N2CCCCC2=O)CC1 | -3.003
COc1ccc(F)cc1NC(=O)NCC1(C)COC1 | 5.652
Fc1cccc(N2CCCC3(CN(Cc4cccnc4)CCO3)C2)c1.O=C(O)C(F)(F)F.O=C(O)C(F)(F)F.O=C(O)C(F)(F)F (stereo not given) | 2.254
c1cnnc(N2CCCC2CNCc2nc3ccccc3o2)c1 (stereo not given) | 8.977
CCC(CO)N(Cc1ccccc1C)Cc1ccccc1C(=O)O (stereo not given) | -4.887
O=C(NCc1nc(NC2CCCC2)c2cc(Cl)ccc2n1)c1ccoc1 | 13.57
CCC(=O)N1CCC(c2nnc(Cn3cncn3)n2C2CC2)CC1 | -3.377
Cc1cccc(N2CCC(N3CCCC4(CNC(=O)O4)C3)CC2)c1C (stereo not given) | -4.7
C[C@H](NC(=O)Cc1csc(-c2cccc(Cl)c2)n1)C(=O)O | 100.7
N[C@@H](Cc1ccccc1)c1nnc(S(=O)(=O)Cc2ccccc2)o1 | 107.1
COCC(=O)N1CCN(C)C(=O)C(Cc2ccccc2-c2cccs2)C1 (stereo not given) | 162.7
Cc1nc(C)n(CC2CCCN2Cc2cscn2)n1 (stereo not given) | -0.8371
Cc1n[nH]c(C2CN(Cc3nnc(C4CC4)n3C)CCO2)n1 (stereo not given) | 1.096

SMILES | Percent Effect [%]
COCC1CN(C(=O)c2ccnnc2)Cc2ncnn2C1 (stereo not given) | 0.09306
CNC(=O)NC1CC2(CCNCC2)c2ccc(C)cc21 (stereo not given) | 2.029
c1ccc(OCCNc2ncnc3sc4c(c23)CCNC4)cc1 | 38.96
CNC(=O)C1(c2cnccn2)CCCN1C(=O)c1ccccn1 (stereo not given) | 81.35
CNC(=O)C1CCCCN1C(=O)c1sc(-c2ccc(C)o2)nc1C (stereo not given) | 8.745
Cc1ccc(-c2cc(C(=O)N3CCCC3c3cccnc3)[nH]n2)o1 (stereo not given) | -6.11
CC(Oc1cc(Cl)cc(Cl)c1)C(=O)NCCC(=O)N(C)C (stereo not given) | 99.28
COc1cccc(C2CCCN2C(=O)c2cc3c(nc2OC)CCC3)c1 (stereo not given) | -14.5
COc1ccc(CN(Cc2ccco2)Cc2[nH]cnc2C)c(OC)c1.O=C(O)CC(O)(CC(=O)O)C(=O)O | 111.9
CCOc1cccc2c1OCC(C(=O)NS(=O)(=O)c1ccc(Cl)s1)=C2 | 108.5
CO[C@H]1C[C@@H]2CN(C(=O)c3n[nH]c4c3CCCC4)C[C@@H]2C1 | 95.28
Cn1nc(CNC(=O)C2CCC2)cc1C1CC1 | 172.6
O=C1NCCN1C1CCCN(Cc2coc(-c3ccc(F)cc3)n2)C1 (stereo not given) | -1.248
N#Cc1ccc(Oc2cc(F)c(CN3CCCC3)c(F)c2)nc1 | 28.32
Cc1noc([C@@H]2C[C@@H]3CCN(c4nnc(C)s4)C[C@H]3O2)n1.O=C(O)C(F)(F)F | 122.4
CC(COc1ccccc1)NS(C)(=O)=O (stereo not given) | -8.999
COCCN1CCN(C(=O)c2ccc(COC)o2)[C@H]2CS(=O)(=O)C[C@H]21 | 7.213
O=C(O)C(F)(F)F.c1cc(CN2C[C@H](OCC3CCOCC3)[C@H]3COC[C@H]32)co1 | 84.18
CCc1ccc(C2CCCN2C(=O)NCC(=O)NCC(C)C)o1 (stereo not given) | -83.92
CCOc1ccc(C(=O)N2CCCC2c2c(C)nn(C)c2Cl)cn1 (stereo not given) | 128
O=C(NCCNc1ncccn1)Nc1cc(C(F)(F)F)c[nH]c1=O | -3.235
Cc1nc(C)n(CC2CCCN2Cc2nc(C3CC3)no2)n1 (stereo not given) | 2.651
O=C1OCCN1CCOc1nc(-c2ccccc2Cl)no1 | -11.04
CCC(=O)N1CCC(NC2CCCC2)C1 (stereo not given) | -2.557

SMILES | Percent Effect [%]
CCn1nc(C)c(CN2CCC(c3ccc(C(=O)O)cc3)C2)c1C (stereo not given) | -3.844
Cc1cnn(CCC(=O)N2C[C@H]3CC[C@@H]2CN(CC(=O)N(C)C)C3)c1 | -5.732
COc1ccc2c(c1)CN(Cc1nc3ccsc3c(=O)[nH]1)CC2 | -2.354
CCn1c(CN2CCCC2)nnc1C1CCN(Cc2ccc(C)o2)CC1 | 10.89
COc1ccc(C(=O)NCCN2CCC(c3cccs3)CC2)cc1OC | 108.4
CC(Oc1cc(Cl)cc(Cl)c1)C(=O)NCCS(N)(=O)=O (stereo not given) | 112.6
CNC(=O)c1cn2cc(-c3cccc(Cl)c3)n(CC3CC3)c(=O)c2n1 | -6.691
Cc1cccc(C(=O)N2CCN(S(C)(=O)=O)[C@@H]3CS(=O)(=O)C[C@@H]32)n1 | -7.495
CCC(C)(N)c1nc(=O)c(C(C)C)c(C)[nH]1.Cl (stereo not given) | -21.29
O=S(=O)(C1CC1)N1CCC2(CN(c3ncccn3)C2)C1 | -12.56
Cn1nc(C2CC2)c2c1NC(=O)CC2c1cc(CN2CCCC2)cs1 (stereo not given) | -26.2
CS(=O)(=O)CC1CCCN(C(=O)Cn2cccc(C(F)(F)F)c2=O)C1 (stereo not given) | 2.203
CN1CCC(Cc2noc(CCc3nc4ccccc4nc3O)n2)CC1 | -2.649
NC(=O)c1nc(-c2ccc(Cl)cc2Cl)oc1N | 118.4
O=C(Cc1c[nH]c(=O)[nH]c1=O)N1CCC2(CCC(=O)N(C3CC3)C2)CC1 | 10.83
CC(C)n1nc(CN2CCCCC2)c2c1CN(C(=O)c1ccno1)C2.O=C(O)C(F)(F)F | 85.62
CCc1nc2n(n1)CCCC2Nc1nc(C(C)C)ns1 (stereo not given) | -21.17
COC(=O)c1cccn1C1CCN(C(=O)c2cn[nH]c2C)CC1 | 1.064
CCCn1ncc(C(=O)N2CCN([C@H]3CCCC[C@@H]3O)CC2)c1C | 2.84
CCS(=O)(=O)N1CCOC2(CCCN(c3cccc(C#N)c3)C2)C1 (stereo not given) | -4.449
c1ccc2oc(N3CCC(c4nncn4C4CC4)CC3)nc2c1 | -9.735
Cn1ccc(C(=O)NCc2ccccc2CN2CCCCC2)cc1=O | 100.5
Cc1nnc(CN2CCC3(CCC(=O)N(C4CC4)C3)CC2)o1 | 3.003
CC(C)(O)CCc1cccc(C(=O)NCc2cnn3cccnc23)c1 | 6.543

SMILES | Percent Effect [%]
Cc1nonc1C(=O)N1CC[C@@]2(O)CCN(C3CCCCC3)C[C@H]2C1 | -5.278
CCc1c(C)nc2cc(C3CCN(CCc4ccccc4)C3)nn2c1O (stereo not given) | 76.13
CN(C)c1nc2c(c(N3CCCC3)n1)CCN(C(=O)c1ccc[nH]1)CC2 | 91.66
Cc1cccnc1C(NC(=O)CNC(=O)c1ccoc1C)C(C)C (stereo not given) | -9.405
Cc1ccccc1OC(C(=O)N1CCC2(CC1)CN(C)C(=O)O2)C(C)C (stereo not given) | -8.932
CNc1ncccc1CN1CCN(C(C)=O)CC(C(N)=O)C1 (stereo not given) | 106.9
COCCN1CC[C@H](O)[C@@H]1Cc1ccccc1.O=C(O)C(F)(F)F | -7.454
CCC1CN(CCNS(C)(=O)=O)c2ccccc2O1 (stereo not given) | -11.22
CC(C)c1nnc2n1CCN(C(=O)c1ccc(Cn3cccc3)cc1)C2 | -2.793
Cc1cc(CNC(=O)C2CCCN2C(=O)OC(C)(C)C)no1 (stereo not given) | -19.91
CCCNc1ncc(CN2CCN(C)C(=O)C2C)cn1 (stereo not given) | -4.636
CC(C)(C)C(=O)N1CCC2(COCc3cnc(N4CCOCC4)nc32)C1 (stereo not given) | -4.302
Cn1cc(C#N)cc1C(=O)Nc1ccc(CN2CCOCC2)cn1 | -7.398
Brc1ccc(NCCCOC2CCOCC2)nc1 | 3.889
Cc1cccc(CNC[C@H]2Cn3cc(-c4ccccc4)nc3CO2)n1 | -23.05
COc1cccc(CN2CC(O)CN(C(=O)C3CC3)CC2=O)c1OC (stereo not given) | 103.4
CNc1cc(CCNC(=O)C2CCCC2)nc(-c2ccccn2)n1 | 117
Fc1cccc(-c2nc(CN3CCn4c(nnc4C4CC4)C3)co2)c1 | 2.763
COc1ccnc(N2CCN(CC(=O)N3CCOCC3)CC2)n1 | 3.835
COC(=O)N1CCC(NC2CCSCC2)C1 (stereo not given) | -0.02013
COCc1cc(C[C@@H]2CC[C@H](O)[C@@H](CN(C)C)O2)no1 | 7.016
Cc1cc(C(=O)N2CCCCC2)ccc1NS(C)(=O)=O | -18.21
CCC(=O)N1CCN(C(=O)Nc2ccc(Cl)cc2)[C@H]2CS(=O)(=O)C[C@H]21 | 20.51
